# Assay results published in the supplement of paper PMC13380429.
# Values without a mark were called inactive.
# Test system: Vero E6 infected with SARS-CoV-2
# Test: inhibition of SARS-CoV-2 cytopathic effect; higher = more antiviral protection, active = above 15
# Settings: 48 h
Structure (SMILES),inhibition of SARS-CoV-2 cytopathic effect (1 nM),inhibition of SARS-CoV-2 cytopathic effect (8.33 nM),inhibition of SARS-CoV-2 cytopathic effect (100 nM),inhibition of SARS-CoV-2 cytopathic effect (833.33 nM),inhibition of SARS-CoV-2 cytopathic effect (10000 nM)
CC(=O)NCCc1c(Cc2ccccc2)[nH]c2ccccc12 [luzindole],5.27%,4.35%,1.82%,3.18%,3.21%
COc1ccc(S(=O)(=O)N2c3ccc(Cl)cc3[C@](O)(c3ccccc3Cl)[C@@H]2C(=O)N2CCC[C@H]2C(N)=O)cc1OC [relcovaptan],-0.27%,-0.84%,0.53%,1.63%,2.72%
C[N+](C)(C)CCCCCC[N+](C)(C)C [hexamethonium],-0.33%,1.65%,0.44%,-0.93%,-1.17%
CC1(C)CC(=O)C(C2C3=C(CC(C)(C)CC3=O)Oc3ccccc32)C(=O)C1 (stereo not given),-0.63%,0.77%,-0.14%,1.93%,-2.4%
Cc1cc(C(=O)Nc2cccc(C(=O)Nc3cccc(C(F)(F)F)c3)c2)on1,0.37%,3.92%,-2.18%,-1.26%,-3.26%
COc1ccc(OC)c2c(=S)c3ccccc3[nH]c12,2.65%,4.64%,1.38%,1.44%,2.75%
COC(=O)[C@H](Cc1cccc(C(=N)N)c1)[C@@H](C)NC(=O)c1ccc(-c2cc[n+]([O-])cc2)cc1 [otamixaban],-2.31%,-2.54%,-1.48%,-0.51%,-3.22%
Cc1c(Cl)cccc1S(=O)(=O)Nc1nc(NCCc2ccccc2)nc2c1CN(Cc1ccccc1)CC2,5.62%,1.85%,0.14%,0.89%,-1.37%
N#C[C@@H]1C[C@@H]2C[C@@H]2N1C(=O)[C@@H](N)C12CC3CC(CC(O)(C3)C1)C2,-1.01%,-0.66%,0.62%,0.34%,2.08%
CC(=O)OC[C@H]1O[C@@H]([S-])[C@H](OC(C)=O)[C@@H](OC(C)=O)[C@@H]1OC(C)=O.CCP(CC)CC.[Au+] [auranofin],3.21%,4.4%,7.71%,18.4% (active),-21.1%
O=C(NCc1ccc(F)cc1)N1CCN2C(=O)OC(c3ccccc3)(c3ccccc3)[C@@H]2C1 (racemic),1.17%,1.29%,3.05%,3.22%,-6.01%
C[N+]1(C)[C@@H]2CC[C@H]1C[C@@H](OC(=O)C(CO)c1ccccc1)C2 (stereo not given in full) [methylatropine-nitrate],1.74%,2.06%,2.14%,4.12%,3.88%
O=C(O)c1ccccc1O [salicylic-acid],1.59%,-5.54%,-2.37%,0.26%,1.57%
CS(=O)(=O)Nc1ccc(-c2coc3cc(OCc4cccc(C(=O)O)c4)ccc3c2=O)cc1,-0.72%,1.73%,-1.1%,-0.83%,-0.08%
C[C@](N)(Cc1ccc(O)cc1)C(=O)O [metirosine],2.52%,2.13%,7.36%,2.34%,2.26%
Nc1nc2c(ncn2COCCO)c(=O)[nH]1 [acyclovir],12.6%,6.63%,6.1%,7.16%,2.2%
NC(=O)c1ccc[n+]([C@@H]2O[C@H](COP(=O)([O-])OP(=O)(O)OC[C@H]3O[C@@H](n4cnc5c(N)ncnc54)[C@H](O)[C@@H]3O)[C@@H](O)[C@H]2O)c1 [nadide],-2.68%,-2.65%,-0.81%,-0.61%,-0.54%
Oc1ccc2c(c1)CC[C@H](c1ccccc1)[C@@H]2c1ccc(OCCN2CCCC2)cc1 [lasofoxifene],-1.63%,4.35%,0.8%,-0.28%,49.6% (active)
